Screening data: PubChem BioAssay, Broad Institute
CD40 NFkB inh – inhibitors of CD40-induced NF-kB signaling, primary screen, BL2 cells, luciferase reporter, single point. 0.94% of 83,000 active. CD40L-induced, 4 h. inhibition, % at 10 µM;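 active = mean inhibition of at least 50% with a set share of replicates also reaching that level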;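 also: 0% = neutral control wells and 100% = IKK inhibitor VII at 50 µM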
Starred values were filed as active, the others as inactive; i = inactive; [ ] = another dose, or the depositor's remark. The sample as a whole holds a higher share of hits than the screen did.

SMILES | CD40 NFkB inh
c1ccc(-c2ccccc2OCCOCCN2CCCCC2)cc1 | 7.0
CN1CCN(C(=O)CCN2C(=O)/C(=C\c3ccc(F)cc3)SC2=S)CC1 | 24.1
N#C[C@H]1[C@@H](c2ccccc2)[C@@H](CO)N1S(=O)(=O)c1cccc(F)c1 | 8.4[25 µM]
C[N+](C)(C)C(Cc1c[nH]c2ccccc12)C(=O)[O-] (stereo unspecified) | 4.3
CCCNC(=O)N1[C@H](C#N)[C@@H](c2ccc(C#Cc3cccc(F)c3)cc2)[C@@H]1CO | -1.1[25 µM]
N#C[C@H]1[C@H](c2ccc(C#Cc3ccc(F)cc3)cc2)[C@@H](CO)N1C(=O)C1CCC1 | 54.0*[25 µM]
N#C[C@@H]1[C@H](c2ccc(C#CC3CCCC3)cc2)[C@H](CO)N1C(=O)c1cccc(F)c1 | -15.5
COc1ccc(C(=O)O/N=C(/C)c2cccs2)cc1 | 58.6*
COC(=O)c1ccc2nc(NC(=O)C(C)(C)C)sc2c1 | 79.0*
COc1ccc2c3c([nH]c2c1)[C@H](CO)N(C(=O)CN(C)C)CC31CCN(Cc2cncnc2)CC1 | -2.3[25 µM]
C[C@H](NC(=O)C[C@@H]1CC[C@@H]2[C@@H](COc3ccc(NS(=O)(=O)c4ccc(Cl)cc4)cc3C(=O)N2C)O1)c1ccccc1 | 13.2[25 µM]
NC(=O)c1ccc(C23CC4CC(CC(C4)C2)C3)o1 | -1.3
CN1CCN(C(=O)c2cc3c(c(-c4cccc(-c5cccc(C(=O)N(C)C)c5)c4)n2)[C@@H](CCO)N([S@](=O)C(C)(C)C)C3)CC1 | 4.9
Clc1ccc(-c2cnc3n2CCCCC3)cc1 | -2.8
CO[C@@H]1CN(C)C(=O)c2ccc(NC(=O)C3CCCCC3)cc2OC[C@@H](C)N(Cc2cccnc2)C[C@@H]1C | 20.1
CCS(=O)(=O)N1CC2(CN(C(=O)Cc3ccccn3)[C@@H](CO)c3[nH]c4cc(OC)ccc4c32)C1 | -13.9[25 µM]
CN(Cc1ccccc1)C(=O)Cn1c(=O)c2cccn2c2cccnc21 | -0.4
Cc1ccc(NC(=O)c2cc(-c3ccccc3)nn2-c2ccccc2)cc1 | -3.3
O=C1CCCCC1Sc1nnc(-c2ccc3c(c2)OCO3)o1 (stereo unspecified) | 95.0*
Nc1ncnc(Sc2ncccn2)c1[N+](=O)[O-] | 84.3*
O=C(Nc1ccccc1)N1CCCCN2[C@@H](CO)[C@@H](c3ccc(C#Cc4ccccc4)cc3)[C@@H]2C1 | 28.3
O=CNc1cc(-c2ccccc2)cn2c(-c3ccc(F)c(Cl)c3)cnc12 | -23.1
OC(CNc1ccnc2cc(Cl)ccc12)CNC1CCCCC1 (stereo unspecified) | -7.6
COc1cccc(C#Cc2ccc([C@H]3[C@@H](C#N)N(C(=O)C4CCCC4)[C@@H]3CO)cc2)c1 | 76.6*
CCSc1nc2ccc(C)cc2cc1C#N | -9.6
SMILES | CD40 NFkB inh
CC(C)Cc1nnc(NC(=O)c2cc3c(s2)CCC3)s1 | -35.8
CC(C)N1C(=O)/C(=C\c2nc3ccccc3c(=O)[nH]2)c2ccccc21 | 32.6*
O=C(NC1CCCCC1)[C@H]1N[C@H]2c3ccc(-c4cccc(F)c4)c(=O)n3C[C@H]2[C@@H]1CO | -6.6[25 µM]
C[C@H](CO)N1C[C@H](C)[C@H](CN(C)S(=O)(=O)c2cn(C)cn2)OCc2cn(nn2)CCCC1=O | 11.0[25 µM]
C[C@@H]1CN([C@H](C)CO)C(=O)c2c(c3ccccc3n2C)-c2ccccc2CO[C@@H]1CN(C)Cc1cccnc1 | 7.4[25 µM]
O=S(=O)(c1ccccc1)N1[C@H](CO)[C@H]2c3ccccc3NC[C@H]21 | 1.6[25 µM]
COCC(=O)N1[C@H](CO)[C@H]2c3ccccc3N(C(=O)Nc3ccccc3Cl)C[C@H]21 | -11.1[25 µM]
O=C(CC(F)(F)F)N1C[C@@H]2[C@H](c3ccccc31)[C@H](CO)N2C(=O)C1CCCC1 | 3.3
CCCC(=O)Nc1ccc(Br)c(Cl)c1 | 8.7
CC1OC(CC(=O)O)CC2=C1C(=O)c1c(O)cccc1C2=O (stereo unspecified) | 103.7*
Cc1ccc(-c2ccc3c(c2)O[C@H](CN(C)Cc2cncnc2)[C@H](C)CN([C@@H](C)CO)S3(=O)=O)cc1 | -19.7[25 µM]
O=C(C1CCOCC1)N1CC(=O)N2[C@@H](CO)[C@H](c3ccc(C#CC4CCCCC4)cc3)[C@@H]2C1 | -13.3[25 µM]
COc1ccc(NC(=O)CN(C)C(=O)c2cc(-c3ccco3)nc3ccccc23)cc1 | -6.4
CN(C)Cc1cn(CC[C@@H]2CC[C@H](NC(=O)Nc3ccccc3F)[C@@H](CO)O2)nn1 | -4.9
CCCNC(=O)[C@@H]1[C@@H](CO)[C@@H]2Cn3c(ccc(-c4cccc(C(=O)N(C)C)c4)c3=O)[C@H]1N2 | 1.9[25 µM]
CN(C)C(=O)c1cccc(-c2ccc3c(c2)[C@@H]2[C@@H](CCN2C(=O)C2CCC2)[C@H](CO)N3)c1 | -13.7[25 µM]
O=C(O)c1cc(-c2ccccc2)c(N2CCOCC2)s1 | 7.7
COc1cccc(S(=O)(=O)Nc2ccc3c(c2)C(=O)N(C)[C@@H]2CC[C@@H](CC(=O)NCC4CCCCC4)O[C@@H]2CO3)c1 | 7.1[25 µM]
O=C(C1CCOCC1)N1CC(=O)N2[C@@H](CO)[C@H](c3ccc(C#CCc4ccccc4)cc3)[C@@H]2C1 | 4.0[25 µM]
C[C@H](CO)N1C[C@H](C)[C@@H](CN(C)Cc2ccc3c(c2)OCO3)Oc2ccc(NC(=O)Nc3ccc(C(F)(F)F)cc3)cc2C1=O | 13.5
O=[N+]([O-])c1ccc(Sc2ccncn2)c([N+](=O)[O-])c1 | 102.7*
Cc1cccc(S(=O)(=O)N2[C@@H]3CNC[C@H]2C3c2ccc(-c3ccccc3C)cc2)c1 (stereo partly specified) | -5.1
COc1ccc(NC(=O)N2CCCCN3[C@H](CO)[C@@H](c4ccc(-c5ccccc5F)cc4)[C@@H]3C2)cc1 | 3.6[25 µM]
Cc1ccc2nc(C(F)(F)F)c(C#N)c(N)c2c1 | 107.8*
Cc1noc(C)c1S(=O)(=O)N(C)C[C@H]1Oc2c(NC(=O)c3ccc(-c4nccs4)cc3)cccc2C(=O)N([C@H](C)CO)C[C@H]1C | -5.9[25 µM]
SMILES | CD40 NFkB inh
Cc1ccc(NC(=O)CNC(=O)c2cccc(Cl)c2)nc1 | 65.7*
O=C(C1CCC1)N1CC(=O)N2[C@H](CO)[C@H](c3ccc(C#CCc4ccccc4)cc3)[C@H]2C1 | 70.6*
CC=Cc1ccc2n(c1=O)C[C@H]1[C@H](CO)[C@@H](C(=O)N(C)C)N(CC3CCCC3)[C@@H]21 (mixture of isomers) | -9.4
CC(=O)OCC(=O)C1(O)CCC2C3CCC4=CC(=O)CCC4(C)C3(Cl)C(O)CC21C (stereo unspecified) | 62.2*
COC(=O)Nc1nc2ccc(Br)cc2s1 | -9.4
O=C(C[C@H]1C=C[C@@H](NC(=O)c2ccc3c(c2)OCO3)[C@@H](CO)O1)NC1Cc2ccccc2C1 | 2.5[25 µM]
N#C[C@H]1[C@H](c2ccc(-c3ccccc3F)cc2)[C@@H](CO)N1C(=O)Cc1ccccc1 | 4.8
COCC#Cc1ccc([C@H]2[C@@H](CO)N3C(=O)CN(C(=O)C4CCCC4)C[C@H]23)cc1 | -4.0
Cc1cccc(S(=O)(=O)N(C)C[C@@H]2OCc3ccccc3-c3ccccc3C(=O)N([C@@H](C)CO)C[C@H]2C)c1 | -0.2
C[C@@H]1CN([C@H](C)CO)C(=O)c2ccccc2-c2ccccc2CO[C@@H]1CN(C)Cc1ccc(C(=O)O)cc1 | -8.0
Cc1cccc(S(=O)(=O)N2C[C@H]3[C@@H](c4ccccc42)[C@@H](CO)N3C(=O)CC2CC2)c1 | 3.2[25 µM]
C[C@H](CO)N1C[C@H](C)[C@H](CN(C)Cc2ccc(-c3ccccc3)cc2)OCc2ccccc2-c2ccccc2C1=O | 6.1
CCOC(=O)C1=C(C)NC(C)=C(C(=O)OC)C1c1cccc([N+](=O)[O-])c1 (stereo unspecified) | -28.5
COc1ccc(S(=O)(=O)NCC(=O)N(CC(=O)NC(C)(C)C)Cc2cccs2)cc1 | 6.0
